{"source": "PubChem BioAssay AID588591", "about": "(National Center for Advancing Translational Sciences (NCATS), 2011)", "note": "Screen size: about 390,000 compounds; about 4,700 (1.2%) were called active. Inconclusive results (about 4%) are left out. Calls follow the shape of the dose curve; as a rule, active = well fitted inhibition curve with a large enough effect; inconclusive = small, poorly fitted or top-dose-only effect, or another doubt; inactive = no such curve, though single readings can be large or run the other way. The list comes from a sample in which actives are over-represented; it also holds similar structures and randomly drawn compounds. A call without a number means that no potency is given here. Potency is read from the fitted curve at half-maximal effect.", "data": [{"target": "DNA polymerase eta (Homo sapiens) (UniProt Q9Y253)", "sequence (Q9Y253 whole entry, looked up)": "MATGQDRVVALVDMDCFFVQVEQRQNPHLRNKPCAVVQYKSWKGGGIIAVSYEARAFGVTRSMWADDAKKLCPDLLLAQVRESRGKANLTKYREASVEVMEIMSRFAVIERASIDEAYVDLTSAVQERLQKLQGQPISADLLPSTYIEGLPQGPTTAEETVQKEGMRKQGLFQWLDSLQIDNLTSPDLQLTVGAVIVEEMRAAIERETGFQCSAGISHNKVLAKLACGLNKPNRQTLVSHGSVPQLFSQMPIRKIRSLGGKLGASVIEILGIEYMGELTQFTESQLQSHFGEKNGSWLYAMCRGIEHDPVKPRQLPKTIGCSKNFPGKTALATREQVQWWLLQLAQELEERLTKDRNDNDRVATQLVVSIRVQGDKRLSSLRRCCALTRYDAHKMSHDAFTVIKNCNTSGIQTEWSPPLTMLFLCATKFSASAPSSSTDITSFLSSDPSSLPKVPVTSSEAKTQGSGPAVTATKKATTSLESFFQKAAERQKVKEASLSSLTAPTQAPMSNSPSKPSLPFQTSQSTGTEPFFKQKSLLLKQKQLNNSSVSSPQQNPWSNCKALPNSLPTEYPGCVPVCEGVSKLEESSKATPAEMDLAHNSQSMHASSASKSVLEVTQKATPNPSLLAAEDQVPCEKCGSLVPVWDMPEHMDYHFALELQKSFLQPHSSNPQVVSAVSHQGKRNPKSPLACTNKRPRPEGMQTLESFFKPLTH", "assay": "qHTS for Inhibitors of Polymerase Eta", "conditions": "recombinant Pol eta, fluorescent DNA replication assay; series mostly up to 114 µM", "in_short": "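Pol eta at 10 nM preincubated with compounds 15 min at room temperature; reaction started with fluorescent substrate (50 nM final) and read kinetically at 0 and 10 min.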", "values": [{"smiles": "O=C(NCc1ccccc1)C1=C[C@@H](c2ccccc2)C[C@@H](OCCCCO)O1", "Potency": "inactive"}, {"smiles": "CCOc1ccc(NC(=O)Cn2c(C)ccc(C#N)c2=O)cc1", "Potency": "inactive"}, {"smiles": "Cc1nnc(SC(C)C(=O)Nc2ccc(S(=O)(=O)NC3CCCCC3)cc2)s1", "note": "(configuration not stated)", "Potency": "inactive"}, {"smiles": "CCOc1cc(-c2nnc(SCC(=O)NC3CCCCC3)nc2-c2ccc(OC)c(OCC)c2)ccc1OC", "Potency": "inactive"}, {"smiles": "CCOC(=O)C1CCN(c2nc3c(S(=O)(=O)c4ccc(CC)cc4)nnn3c3ccc(Cl)cc23)CC1", "Potency": "inactive"}, {"smiles": "C=CCSc1nnc(N2C(=O)C(O)=C(C(=O)c3ccco3)C2c2ccc(F)cc2)s1", "note": "(configuration not stated)", "Potency": "inactive"}, {"smiles": "CCc1nn(CC(=O)N2CCN(CC)CC2)c(=O)c2cccn12", "Potency": "inactive"}, {"smiles": "Cc1cc(O)c(C(=O)/C=C/c2c(F)c(F)c(F)c(F)c2F)c(=O)o1", "Potency": "35.5 µM (active)"}, {"smiles": "Cc1ccc(NC(=O)c2oc3ccccc3c2C)c([N+](=O)[O-])c1", "Potency": "inactive"}, {"smiles": "CCNC(=O)c1sccc1-n1cccc1", "Potency": "inactive"}, {"smiles": "Cc1ccc(NC(=O)Nc2sc3nc4n(c(=O)c3c2C)CCC(C)CC4)c(Cl)c1", "note": "(configuration not stated)", "Potency": "inactive"}, {"smiles": "CCN(C(=O)Cn1cc(S(=O)(=O)N2CCN(c3ccccc3F)CC2)c2ccccc2c1=O)c1ccc(C)c(C)c1", "Potency": "inactive"}, {"smiles": "Cc1nn(Cc2ccc(F)cc2)c(C)c1NC(=O)c1cc(CC(C)C)on1", "Potency": "inactive"}, {"smiles": "Cc1ccc(-c2nnc(SCC(=O)NCc3ccccc3)nc2-c2ccc(C)cc2)cc1", "Potency": "inactive"}, {"smiles": "COc1ccccc1CNC(=O)C(=O)NCC(c1cccs1)S(=O)(=O)c1cccs1", "note": "(configuration not stated)", "Potency": "inactive"}, {"smiles": "COCCN(Cc1ccco1)C(=O)Cn1ncc2c([nH]c3ccccc32)c1=O", "Potency": "inactive"}, {"smiles": "Cc1nc2c(C(=O)NCc3ccc4c(c3)OCO4)c[nH]n2c(=O)c1Cc1ccccc1F", "Potency": "89.1 µM (active)"}, {"smiles": "Cc1ccc(CNC(=O)CCc2c(C)nc3c(c(C)nn3-c3ccccc3)c2C)cc1", "Potency": "inactive"}, {"smiles": "N#Cc1ccc(C2=CC(=O)C[C@H](c3ccc(Cl)cc3)C2)cc1", "Potency": "inactive"}, {"smiles": "Cc1cccc(NC(=O)CSc2nc3c(c(=O)[nH]2)CCCC3)c1C", "Potency": "inactive"}, {"smiles": "COc1ccc(CCC(=O)NCc2ccc3c(c2)CCN3C(=O)c2ccc(F)cc2)cc1", "Potency": "inactive"}, {"smiles": "Cc1ccccc1C(=O)N1CCC(C(=O)Oc2ccc(C#N)cc2)CC1", "Potency": "inactive"}, {"smiles": "CN=C1S/C(=C\\c2c(OC)cc(OC)cc2OC)C(=O)N1C", "Potency": "inactive"}, {"smiles": "Fc1ccc(CSc2nc(NCc3ccccc3)c3ccccc3n2)cc1", "Potency": "inactive"}, {"smiles": "O=C(CSc1oc(-c2ccccc2)nc1S(=O)(=O)c1ccc(Br)cc1)NC1CCCCC1", "Potency": "inactive"}, {"smiles": "C#CCOCCOCCOCCNc1nc(N2CCN(C(=O)CCCCCCCCCCNC(=O)[C@H](CCCCN)n3cc(C)nn3)CC2)nc(N2CCN(C(=O)CCCCCCCCCCNC(=O)[C@H](CO)n3cc(CCCSC)nn3)CC2)n1", "Potency": "89.1 µM (active)"}, {"smiles": "COc1ccc(CCNC(=O)c2c3c(nc4ccccc24)C(=O)N(C2CCCCC2)C3)cc1OC", "Potency": "inactive"}, {"smiles": "O=C(CC1CCCCC1)NCc1ccco1", "Potency": "inactive"}, {"smiles": "Cc1ccc(C(=O)Nc2cc3c(cc2N2CCCC2)n(C)c(=O)c(=O)n3C)cc1", "Potency": "inactive"}, {"smiles": "CN(C)C(CNC(=O)CCCOc1ccccc1)c1ccco1", "note": "(configuration not stated)", "Potency": "inactive"}, {"smiles": "Cc1nc2c(c(C)nn2-c2ccccc2)c(C)c1CCC(=O)NCCc1ccc(Cl)cc1", "Potency": "inactive"}, {"smiles": "O=C(/C=C/c1ccc([N+](=O)[O-])o1)NNC(=O)c1ccc(F)cc1", "Potency": "79.4 µM (active)"}, {"smiles": "COc1ccc(OC)c(NC(=O)c2ccc3c(c2)C(=O)N(c2ccc(OC(C)=O)cc2)C3=O)c1", "Potency": "inactive"}, {"smiles": "CCSc1nnc2c(n1)OC(c1ccc(OCC(=O)O)cc1)Nc1ccccc1-2", "note": "(configuration not stated)", "Potency": "inactive"}, {"smiles": "CCc1cccc(NC(=O)CN(C)S(=O)(=O)c2ccc3[nH]c4c(c3c2)CCCC4)c1", "Potency": "inactive"}, {"smiles": "O=C(O)c1ccc(Nc2nc(-c3ccccc3)c3cc(Br)ccc3n2)cc1", "Potency": "inactive"}, {"smiles": "CCOc1ccc(-c2cc3nc(C4CCN(C(=O)OC(C)(C)C)CC4)c(C(=O)Nc4cccc(CC)c4)cn3n2)cc1", "Potency": "inactive"}, {"smiles": "Cn1c(=O)c2ccccc2n(CC(=O)Nc2ccc3c(c2)OCCO3)c1=O", "Potency": "inactive"}, {"smiles": "CC(=O)c1ccc(N2CCN(C3C(=O)c4ccccc4N3C(C)=O)CC2)cc1", "note": "(configuration not stated)", "Potency": "inactive"}, {"smiles": "Cc1ccc(S(=O)(=O)N2CCOCC2)cc1NC(=O)c1ccncc1", "Potency": "inactive"}, {"smiles": "COc1ccccc1CNS(=O)(=O)c1cc(Br)cc2c1N(C(C)=O)C(C)C2", "note": "(configuration not stated)", "Potency": "inactive"}, {"smiles": "Cc1ccc(N2CC(NC(=O)Cc3cccs3)CC2=O)cc1", "note": "(configuration not stated)", "Potency": "inactive"}, {"smiles": "Oc1ccccc1-c1nc(/C=C/c2ccc(F)cc2)no1", "Potency": "inactive"}, {"smiles": "CCOC(=O)c1ccc(NC(=O)C2CCN(S(=O)(=O)c3ccc4c(c3)CCCC(=O)N4)CC2)cc1", "Potency": "inactive"}, {"smiles": "CC(=O)c1ccc(N2CCN(c3nc4c(S(=O)(=O)c5ccccc5)nnn4c4ccc(Cl)cc34)CC2)cc1", "Potency": "inactive"}, {"smiles": "CCC(CC)C(=O)Nc1ccc(S(=O)(=O)Nc2nccs2)cc1", "Potency": "inactive"}, {"smiles": "CC1=C(C(=O)OCc2ccc(C)cc2)C(c2ccccc2Cl)CC(=O)N1", "note": "(configuration not stated)", "Potency": "inactive"}, {"smiles": "CCOC(=O)c1ccc(CSc2nnc3cc(C)c4ccccc4n23)cc1", "Potency": "inactive"}, {"smiles": "Cc1cccc(N2CCN(C(=O)CCSCc3ccccc3F)CC2)c1C", "Potency": "inactive"}, {"smiles": "Cc1ccc(Cn2c(C)nc3c(c2=O)c2nc4ccccc4nc2n3Cc2ccco2)cc1", "Potency": "22.4 µM (active)"}, {"smiles": "COc1ccccc1OCC(=O)Nc1nnc2n1CCS2", "Potency": "inactive"}, {"smiles": "CCOc1ccc(NC(=O)CCC(=O)N2CC(C)Oc3ccc(C)cc32)cc1", "note": "(configuration not stated)", "Potency": "inactive"}, {"smiles": "CCOC(=O)C[C@H]1c2ccc(C(F)(F)F)cc2S(=O)(=O)N1c1ccccc1", "Potency": "inactive"}, {"smiles": "Cc1ccc(CN2CCc3nc(N4CCN(C)CC4)ncc3C2)cc1", "Potency": "inactive"}, {"smiles": "CC(C(=O)Nc1ccc(O)c(C(=O)O)c1)N1C(=O)/C(=C/c2cccs2)SC1=S", "note": "(configuration not stated)", "Potency": "79.4 µM (active)"}, {"smiles": "COc1ccc(CCNc2ncnc3onc(-c4ccc(Cl)cc4)c23)c(OC)c1", "Potency": "inactive"}, {"smiles": "O=C(COC(=O)c1cc(=O)[nH]c2ccccc12)Nc1nc(-c2cccc(Br)c2)cs1", "Potency": "inactive"}, {"smiles": "CSc1nnc(SCc2nc3sc(C(=O)O)c(C)c3c(=O)[nH]2)s1", "Potency": "3.16 µM (active)"}, {"smiles": "CS(=O)(=O)c1ccc2c(c1)SC1=NC(=O)/C(=C/c3ccco3)C(=N)N12", "Potency": "3.16 µM (active)"}, {"smiles": "C[C@H](CO)N1C[C@H](C)[C@H](CN(C)C(=O)Nc2ccc(C(F)(F)F)cc2)Oc2c(NC(=O)c3ccncc3)cccc2C1=O", "Potency": "89.1 µM (active)"}, {"smiles": "CCC(=O)N1CCc2cc(S(=O)(=O)NCCC(=O)Nc3cccc(C)c3C)ccc21", "Potency": "inactive"}, {"smiles": "Cn1c(=O)oc2cc(S(=O)(=O)CCC(=O)NCCc3ccc(Cl)cc3)ccc21", "Potency": "inactive"}, {"smiles": "COc1cc([C@H](Cc2ccccc2)NC(C)=O)oc(=O)c1", "Potency": "20 µM (active)"}, {"smiles": "Cc1c(C(=O)NC2CCCCC2)oc2ccccc12", "Potency": "inactive"}, {"smiles": "CC(=O)N(C1=C(Cl)C(=O)c2ccccc2C1=O)c1ccc(C(=O)O)cc1", "Potency": "20 µM (active)"}, {"smiles": "COc1ccc(N2CCN(c3nc(-c4ccccc4F)nc4ccccc34)CC2)cc1", "Potency": "inactive"}, {"smiles": "CCOc1ccc(NC(=O)c2ccc(CSc3nnnn3C)cc2)cc1", "Potency": "inactive"}, {"smiles": "O=C(Nc1ccc(F)cc1)c1cc2c(s1)CCCC2", "Potency": "inactive"}, {"smiles": "COc1ccc(OCC(=O)Nc2nnc(-c3ccco3)s2)cc1", "Potency": "56.2 µM (active)"}, {"smiles": "Cc1ccc(Cn2c(=O)n(Cc3nc(-c4ccccc4)no3)c(=O)c3cc4c(cc32)OCO4)cc1", "Potency": "inactive"}, {"smiles": "Cc1ccc(O)c(NC(=O)CCS(=O)(=O)c2nc(-c3ccc4c(c3)OCO4)cc(C(F)(F)F)n2)c1", "Potency": "inactive"}, {"smiles": "Cc1ccc(S(=O)(=O)N2CCCC2C(=O)OCc2nc3sc(C)c(C)c3c(=O)[nH]2)cc1", "note": "(configuration not stated)", "Potency": "inactive"}, {"smiles": "CCC(=O)N1CCc2cc(CNS(=O)(=O)c3ccc(Br)s3)ccc21", "Potency": "inactive"}, {"smiles": "Clc1ccccc1CSc1nncn2c1cc1occc12", "Potency": "inactive"}, {"smiles": "OC[C@H]1O[C@@H](n2cnc3c(N[C@H]4CC5CCC4C5)ncnc32)[C@H](O)[C@@H]1O", "note": "(some centres not stated)", "Potency": "inactive"}, {"smiles": "CC(=O)c1ccc(S(=O)(=O)N2CCN(C(=O)/C=C/c3ccc4ccccc4n3)CC2)cc1", "Potency": "39.8 µM (active)"}, {"smiles": "COc1ccc(S(=O)(=O)/N=C2\\C=C(NS(=O)(=O)c3ccccc3)C(=O)c3ccccc32)cc1", "Potency": "22.4 µM (active)"}, {"smiles": "CCc1nn(CC(=O)NCC(C)c2ccccc2)c(=O)c2cc3occc3n12", "note": "(configuration not stated)", "Potency": "inactive"}, {"smiles": "Cc1ccc(NS(=O)(=O)c2ccc3c(c2)n(C)c(=O)c(=O)n3C)c(C)c1", "Potency": "inactive"}, {"smiles": "COc1ccc(NC(=O)CCc2nnc3n(CC(C)C)c(=O)c4ccccc4n23)cc1OC", "Potency": "inactive"}, {"smiles": "CCOC(=O)N1CCc2c(sc3c2c(=O)n(Cc2ccccc2)c(=O)n3CC(=O)Nc2cccc(C)c2)C1", "Potency": "inactive"}, {"smiles": "CCOC(=O)C1=C(c2ccccc2)Nc2ncnn2C1c1ccc(Cl)cc1", "note": "(configuration not stated)", "Potency": "inactive"}, {"smiles": "CC(N)=NCc1cccc(CN)c1", "Potency": "inactive"}, {"smiles": "CCOC(=O)c1cc(OC(=O)c2ccccc2Cl)n(-c2ccccc2)n1", "Potency": "inactive"}, {"smiles": "Cc1ccccc1NC(=O)CN1C(=O)N/C(=C\\c2cccn2-c2cccc(C(=O)O)c2)C1=O", "Potency": "3.16 µM (active)"}, {"smiles": "COc1cc(NC(=O)CSc2nc3nc(C)c(Cc4ccc(C)cc4)c(C)n3n2)cc(OC)c1OC", "Potency": "inactive"}, {"smiles": "COC(=O)Nc1ccc(S(=O)(=O)Nc2cc(OC)nc(OC)n2)cc1", "Potency": "inactive"}, {"smiles": "CCc1ccccc1NC(=O)c1sc2nc3c(cc2c1N)CN(Cc1ccccc1)CC3", "Potency": "inactive"}, {"smiles": "O=C(O)CSCc1ccc(C(=O)O)o1", "Potency": "inactive"}, {"smiles": "CCN1CCN(C(c2ccc(C)cc2)c2c(O)cc(C)n(Cc3ccco3)c2=O)CC1", "note": "(configuration not stated)", "Potency": "inactive"}, {"smiles": "CCn1c(SCC(=O)NCc2ccco2)nnc1-c1ccc(N)cc1", "Potency": "inactive"}, {"smiles": "NC1=NC(c2cc(F)cc(F)c2)n2c(nc3ccccc32)N1", "note": "(configuration not stated)", "Potency": "inactive"}, {"smiles": "CCOC(=O)c1cc2c(=O)n3ccccc3nc2n(CCCOC)c1=NC(=O)C(C)(C)Oc1ccc(Cl)cc1", "Potency": "inactive"}, {"smiles": "O=C(c1cc2c(s1)CCC2)N1CCN(c2ccccc2)CC1", "Potency": "10 µM (active)"}, {"smiles": "Oc1c(Cl)cc(Cl)c(Cl)c1Cc1c(O)c(Cl)cc(Cl)c1Cl", "Potency": "44.7 µM (active)"}, {"smiles": "Cc1ccc(S(=O)(=O)/N=S(\\C)C(C)C)cc1", "note": "(configuration not stated)", "Potency": "inactive"}, {"smiles": "Cc1ccccc1NC(=O)Cn1c(=O)n(CCc2ccccc2)c(=O)c2ccccc21", "Potency": "inactive"}]}]}
